Compounds with a hit are over-represented: about 1.5% of the library has one in this group of screens.
dFosB act-1: mouse delta FosB homodimer activation. P13346. purified delta FosB, TAMRA-CDK5 oligo fluorescence polarization; percent of positive-control signal above neutral wells. activation, % at 25 µM. 0.99% of 340,000 active;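 active = mean activation above about 17%, with every replicate also reaching it, limit read from the data, passing the limit was not always enough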
Target sequence (P13346 whole entry, looked up): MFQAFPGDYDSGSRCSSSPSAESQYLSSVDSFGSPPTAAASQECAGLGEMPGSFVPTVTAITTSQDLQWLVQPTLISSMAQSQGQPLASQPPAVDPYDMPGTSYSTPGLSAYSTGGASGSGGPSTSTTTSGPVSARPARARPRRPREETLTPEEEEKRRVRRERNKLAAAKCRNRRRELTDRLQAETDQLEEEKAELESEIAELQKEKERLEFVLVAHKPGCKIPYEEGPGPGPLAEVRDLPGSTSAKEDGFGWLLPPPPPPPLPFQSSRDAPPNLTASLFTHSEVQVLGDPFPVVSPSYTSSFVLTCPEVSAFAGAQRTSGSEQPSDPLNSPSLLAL
CFTR F508del cor: correctors of CFTR F508del function in bronchial epithelial cells | activity (quench increase), % at 7.58 µM | CFBE cells, YFP halide quenching; stimulated with forskolin plus potentiator P3; % fluorescence drop versus neutral controls | 0.36% of 350,000 active;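 active = mean added fluorescence quench of at least 8% versus neutral control, with both replicates also reaching 8%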;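 note: cells transiently co-express mutant CFTR-F508del with the halide-sensitive YFP; corrector assay measuring rescue of mutant channel to the surface after 24 h compound exposure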
RAD52 anneal inh: RAD52 (human) annealing inhibition; 0.46% of 360,000 active; inhibition, % at 18.7 µM; AID 651710; recombinant RAD52 DNA annealing, FRET fluorescence; P43351;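 active = every replicate showing at least 50% inhibition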
Glyco luc inh: blocks N-linked glycosylation in D54 reporter cells; AID 588692; 0.23% of 360,000 active; D54 ERlucT glycosylation luciferase reporter, 24 h; percent of 100 nM tunicamycin response; reporter increase, % at 12.5 µM;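 active = mean luciferase reporter signal, scaled so untreated is 0 and the glycosylation-blocking control 100, at or above a set limit in every replicate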;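 note: luciferase carries N-glycosylation sites so blocking glycosylation raises the light; 0% = median of neutral control wells and 100% = median of 100 nM tunicamycin wells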
PvdQ acylase: P. aeruginosa PvdQ acylase inhibition. purified PvdQ acylase, fluorescence plate reader. inhibition, % at 10 µM. 0.063% of 340,000 active. AID 488965; in the data active = inhibition above about 30%, passing the limit was not always enough;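 note: 0% = vehicle neutral wells and 100% = reference inhibitor wells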
RAD54 branch: inhibitors of human RAD54 branch migration | Q92698 | RAD54 Holliday junction branch migration, FAM/BHQ fluorescence | inhibition, % at 10.4 µM | 0.14% of 360,000 active | AID 602329;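 active = mean normalized replicate activity at least 40 and at least half of replicates scoring 40 or more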;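 note: 0% = median of neutral control wells and 100% = median of positive control wells; inhibitors cause a drop in the FAM fluorescence signal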
dFosB act-2: activators of mouse delta FosB homodimer DNA binding. shares compounds with dFosB act-1. purified delta FosB, TAMRA-CDK5 oligo fluorescence polarization; normalised: neutral wells 0, positive control 100. activation, % at 24.9 µM. 2,400 tested, under 10 active. AID 588690;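 active = highest replicate activation at or above 34% and every replicate reaching that threshold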;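 note: higher polarization means more probe DNA bound by delta FosB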
Numbers without * were called inactive.

For Cc1ccc(CNc2ccc3nnc(-c4ccccc4)n3n2)cc1 the results were dFosB act-1 23*, CFTR F508del cor 0, RAD52 anneal inh -4, Glyco luc inh 15, PvdQ acylase -15, RAD54 branch -11 and dFosB act-2 5.
Cc1cc(C)c(NC(=O)Cn2c(=O)n(Cc3ccco3)c(=O)c3ccccc32)c(C)c1 was read as dFosB act-1 64*, Glyco luc inh -2, PvdQ acylase -4, RAD54 branch 7 and dFosB act-2 6.
Cc1ccc(S(=O)(=O)N2CC[C@@H]3[C@H]2c2cc(C#Cc4cccnc4)ccc2N(C)[C@H]3CO)cc1 was read as CFTR F508del cor 2 and RAD54 branch -4.
Screening COc1ccc(Cn2c(=N)c(C(=O)NC3CCCCC3)cc3c(=O)n4ccccc4nc32)cc1 returned dFosB act-1 34*, CFTR F508del cor -3, RAD52 anneal inh 2, Glyco luc inh -5, PvdQ acylase -8, RAD54 branch 5 and dFosB act-2 5.
`CC(=O)c1c(C)[nH]c(C(=O)OCC(=O)c2ccc3c(c2)NC(=O)CO3)c1C` gave dFosB act-1 30*, CFTR F508del cor 1, RAD52 anneal inh -25, Glyco luc inh -2, PvdQ acylase -18, RAD54 branch -6 and dFosB act-2 4.
`COc1cccc(OCCNC(=O)Nc2cc(F)c(F)cc2Cl)c1` gave dFosB act-1 74*, CFTR F508del cor 2, RAD52 anneal inh 0, Glyco luc inh 2, PvdQ acylase -6, RAD54 branch 1 and dFosB act-2 -1.
NC(=O)CC(NC(=O)c1ccc(Br)cc1)c1ccc(NC2CCCCCC2)c([N+](=O)[O-])c1 (stereo unspecified) was read as dFosB act-1 -9, CFTR F508del cor -4, RAD52 anneal inh -36, Glyco luc inh 14, PvdQ acylase -18 and RAD54 branch -2.
COc1ccc(OCCNC(=O)Nc2cc(F)c(F)cc2Cl)cc1 was read as dFosB act-1 -7, CFTR F508del cor -3, RAD52 anneal inh -16, Glyco luc inh -1, PvdQ acylase -9 and RAD54 branch 0.
For Cc1ccc(C)c(NC(=O)CSc2nc(N)c(NC(=O)c3cccs3)c(=O)[nH]2)c1 the results were dFosB act-1 33*, CFTR F508del cor -1, RAD52 anneal inh -12, Glyco luc inh 1, PvdQ acylase 0, RAD54 branch 1 and dFosB act-2 1.
`C[C@H]1CCCCO[C@@H](CN(C)C(=O)Nc2ccc(F)cc2)[C@@H](C)CN([C@@H](C)CO)C(=O)c2cc(NS(C)(=O)=O)ccc2O1` gave CFTR F508del cor 3, RAD52 anneal inh 6 and RAD54 branch -5.
`Cc1ccc(Nc2nnc(SCc3nc4ccccc4c(=O)[nH]3)s2)cc1` gave dFosB act-1 43*, CFTR F508del cor 2, RAD52 anneal inh -14, Glyco luc inh -3, PvdQ acylase -5, RAD54 branch 7 and dFosB act-2 -1.
C[C@@H]1CN([C@H](C)CO)C(=O)c2cccc(NS(=O)(=O)c3cccs3)c2O[C@H]1CN(C)Cc1ccc(Cl)c(Cl)c1 was read as CFTR F508del cor -1, RAD52 anneal inh 17 and RAD54 branch -3.
`Cn1c(=O)c(=O)n(C)c2cc(S(=O)(=O)CCC(=O)Nc3ccc(F)cc3)ccc21` gave dFosB act-1 -4, CFTR F508del cor -1, RAD52 anneal inh -16, Glyco luc inh 0, PvdQ acylase -5 and RAD54 branch -7.
For Cc1cc(C)c2nc(/N=C(\N)NC(=O)c3ccccc3)nc(C)c2c1 the results were dFosB act-1 -12, CFTR F508del cor -1, RAD52 anneal inh 33, Glyco luc inh 9, PvdQ acylase -6 and RAD54 branch 9.
For COc1ccc(S(=O)(=O)N[C@H]2CC[C@@H](CC(=O)NCCc3ccccc3)O[C@@H]2CO)cc1 the results were CFTR F508del cor -5, RAD52 anneal inh -2 and RAD54 branch 7.
`C[C@H]1CCCCO[C@@H](CN(C)Cc2ccc(C(=O)O)cc2)[C@@H](C)CN([C@@H](C)CO)C(=O)c2cc(NC(=O)Nc3ccc(F)cc3)ccc2O1` gave CFTR F508del cor 0, RAD52 anneal inh 9 and RAD54 branch -9.
Screening N/C(CC(=O)Nc1ccc(F)c(Cl)c1)=N\OC(=O)c1cccs1 returned dFosB act-1 23*, CFTR F508del cor 0, RAD52 anneal inh -10, Glyco luc inh 2, PvdQ acylase -11 and dFosB act-2 1.
For Cc1cccc(NC(=O)NNC(=O)COc2ccc3ccccc3c2)c1 the results were dFosB act-1 inconclusive, CFTR F508del cor -1, RAD52 anneal inh -9, Glyco luc inh -1, PvdQ acylase -5 and RAD54 branch -19.
`C#CCOCCOCCOCCNc1nc(N2CCN(C(=O)[C@H](CCCN=C(N)N)n3cc(C(N)[C@@H](C)CC)nn3)CC2)nc(N2CCN(C(=O)[C@H](CCC(=O)O)n3cc([C@@H](N)CC(N)=O)nn3)CC2)n1` (stereo partly specified) gave dFosB act-1 -4, CFTR F508del cor 1, RAD52 anneal inh -7, Glyco luc inh 2, PvdQ acylase 10 and RAD54 branch -7.
Screening O=C(CCN1C(=O)c2cccc3cccc(c23)C1=O)Nc1ccccc1 returned dFosB act-1 27*, CFTR F508del cor 4, RAD52 anneal inh -3, Glyco luc inh 3, PvdQ acylase -5, RAD54 branch 2 and dFosB act-2 0.
Screening O=C(C[C@@H]1C[C@H]2c3cc(NC(=O)c4ccc5c(c4)OCO5)ccc3O[C@H]2[C@H](CO)O1)NCc1cccnc1 returned CFTR F508del cor -4, RAD52 anneal inh 8 and RAD54 branch -3.
Screening C/C(=N/O)c1ccc2c(c1)OCCOCCOc1cc(/C(C)=N/O)ccc1OCCOCCO2 returned dFosB act-1 21*, Glyco luc inh 3, PvdQ acylase 9 and dFosB act-2 5.
For O=C(CO/N=C/c1c(Cl)cccc1Cl)NNC(=O)c1cccc(Cl)c1 the results were dFosB act-1 43*, CFTR F508del cor -1, RAD52 anneal inh -8, Glyco luc inh 0, PvdQ acylase -3 and dFosB act-2 0.
C[C@@H]1CN([C@@H](C)CO)C(=O)c2cc(NS(=O)(=O)c3ccc(Cl)cc3)ccc2O[C@@H](C)CCCCO[C@@H]1CN(C)Cc1ccc(C(=O)O)cc1 was read as CFTR F508del cor 0, RAD52 anneal inh -1 and RAD54 branch 2.
For C[C@@H]1CN([C@@H](C)CO)S(=O)(=O)c2ccc(-c3cccnc3)cc2O[C@H]1CN(C)C(=O)C1CC1 the results were CFTR F508del cor -1.
`NS(=O)(=O)c1ccc(CNC(=O)c2cc(-c3ccccn3)nc3ccc(Cl)cc23)cc1` gave dFosB act-1 21*, RAD52 anneal inh -27, Glyco luc inh -2, PvdQ acylase -15 and dFosB act-2 -2.
Screening CN(C(=O)COC(=O)/C=C/c1ccc2c(c1)OCO2)c1c(N)n(Cc2ccccc2)c(=O)[nH]c1=O returned dFosB act-1 53*, CFTR F508del cor 1, RAD52 anneal inh -15, Glyco luc inh 0, PvdQ acylase -3, RAD54 branch 1 and dFosB act-2 1.
`O=C(c1ccccc1)c1ccc(Cn2cc(CCCO)nn2)cc1` gave dFosB act-1 3, CFTR F508del cor 1, RAD52 anneal inh -9, Glyco luc inh -3, PvdQ acylase -14 and RAD54 branch -11.
